Outcome data for 22 compounds are collected here from PubChem BioAssay (NCATS).

Molecules are shown by their SMILES. Records with an inconclusive call do not appear. Active and inactive are the calls of the source. The call rests on the fitted dose curve; in most records, active means well fitted cell-killing curve with a large enough effect; inconclusive means small, poorly fitted or top-dose-only effect; inactive means flat fitted curve, though single readings scatter.

The assay in a line: Cell Viability - LYMP2-006 (AID 978). Further: nearly all actives have a fitted effect of over 60% in size. As to conditions: LYMP2-006 lymphoblastoid cell viability, qHTS; series mostly up to 92.2 µM. The text has this: NIH Chemical Genomics Center [NCGC]
NIH Molecular Libraries Screening Centers Network [MLSCN]
National Institutes of Environmental Health Sciences [NIEHS]
National Toxicology Program [NTP]
We have developed a 1536-well cell-based assay for quantitative high throughput screening (qHTS) against a number of cell lines to determine in vitro cytotoxicity of small molecules. This particular assay uses a human lymphoblastoid cell line (LYMP2-006) purchased from Coriell Institute for Medical Research.
NCGC Assay Protocol Summary:
The CellTiter-Glo luminescent cell viability assay (Promega) is a homogeneous method to measure the number of viable cells in culture. The end point readout of this assay is based on quantitation of intracellular ATP, an indicator of metabolic activity, using the luciferase reaction. Luciferase catalyzes the oxidation of beetle Luciferin to oxyluciferin and light in the presence of ATP. The luminescent signal is proportional to amount of ATP present.
Using the CellTiter-Glo luminescent cell viability assay, the amount of cellular ATP was measured in the lymphoblastoid cell line with complete culture medium following compound treatment for 24 hours. The assay was performed in opaque white Kalypsys 1536-well plates. In the screen, tetraoctylammonium bromide was used as positive control. Library compounds were measured for their ability to cause acute toxicity in the cell line, as reflected by a decrease in intracellular ATP levels, in a concentration-dependent manner. […] AC50 values were determined from concentration-response data modeled with the standard Hill equation.
qHTS protocol for CellTiter Glo lymphoblastoid cellular assay
[Step] [Parameter] [Value] [Description]
1. Reagent; 5 uL; 2500 lymphoblastoid cells/well
2. Time; 5 hr; 37 C incubation
4. Controls; 23 nL; Tetraoctylammonium bromide 6.4pM to 92 uM
5. Time; 24 hr; 37 C incubation
6. Reagent; 5 uL; CellTiter Glo reagent
7. Time; 30 min; Room Temperature
8. Detection; Luminescence; Viewlux plate reader
Keywords: cell viability, cytotoxicity, lymphoblastoid cell line, luminescence, NTPHTS, NTPHTS_NCGC, NIEHS, DSSTox, MLSMR, MLSCN, NIH Roadmap, qHTS, NCGC
(Quantitative high-throughput screening tests each substance at several concentrations.)
`CCCC(O)C(CC)CO` (configuration not stated): the result was inactive.

Take `O=C(O)CCCCC1CCSS1` (configuration not stated): the outcome was inactive. As to `O=C(c1ccccc1)C(O)c1ccccc1` (configuration not stated), the compound was called inactive. As for `O=C1C(c2[nH]c3ccccc3c2O)=Nc2ccccc21`, the call was inactive.

Consider `CCCCOC(=O)c1ccc(N)cc1`, for which the compound was called inactive. Turning to `CC(=O)Nc1ccccc1`, the call was inactive. For the compound `CC(=O)OCC(COC(C)=O)OC(C)=O`, the compound was classed as inactive.

For the compound `Cc1cc(=O)[nH]c(=S)[nH]1`, the compound was called inactive.

For `COc1ccc(O)cc1`, the result was inactive. Turning to `Cc1c(N(C)C)c(=O)n(-c2ccccc2)n1C`, the compound was classed as inactive. With `CCCCCCCC(=O)OCC(COC(=O)CCCCCCC)OC(=O)CCCCCCC`, the compound was classed as inactive. The value for `CC(=O)Nc1ccc(C(=O)O)cc1` was “inactive”; that for `Nc1ccc(S(=O)(=O)c2ccc(N)cc2)cc1` was “inactive”. To `FC(F)(F)C(Cl)Br` (configuration not stated) belongs “inactive”. For `Cc1cc(C)nc(NS(=O)(=O)c2ccc(N)cc2)n1`, the compound was called inactive.

On to `CC(=O)NS(=O)(=O)c1ccc(N)cc1`, for which the call was inactive. The value for `C=CCNC(N)=S` was “inactive”; that for `O=C1c2cccc(O)c2C(=O)c2c(O)cccc21` was “inactive”. The value for `CCN(CC)C(=O)c1cccc(C)c1` was “inactive”; that for `CC1CC(OC(=O)c2ccccc2O)CC(C)(C)C1` (configuration not stated) was “inactive”; that for `CC(=O)Nc1cccc(O)c1` was “inactive”. The value for `CCCCCC(N)=O` was “inactive”.
